Screening data deposited in PubChem BioAssay by National Center for Advancing Translational Sciences (NCATS).
Compounds with a hit are over-represented: about 19% of the library has one in this group of screens.
KB-3-1 tox: KB-3-1 parental cell cytotoxicity | KB-3-1 viability, CellTiter-Glo ATP luminescence, 72 h | actives 1.4% (n = 400,000) | Potency, µM (highest dose often 46.1 µM), most hits filed as cytotoxic; note: nearly all actives have a fitted effect of over 60% in size
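Here the drug-naive KB-3-1 line serves as comparator for MDR sub-line selectivity; cells received compound titrations, 72 h at 37 °C, then CellTiter-Glo readout.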
HT1080-NT tox: kills 2HG-producing HT-1080-NT fibrosarcoma cells; HT-1080-NT fibrosarcoma viability, CellTiter-Glo ATP luminescence, 48 h; Potency, µM (doses to about 46.1 µM), for the others: at the highest dose activity, negative = less viability, usual class: cytotoxic; actives 1.6% (n = 360,000);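 note: NT is the 2HG producing partner of a matched IDH1 knockdown line; 0% = DMSO-treated cells and -100% = media-only wells without cells; nearly all actives have a fitted effect of over 55% in size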
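Viability of the 2HG-overproducing fibrosarcoma line after 48 hours of compound exposure at 37 degrees C was determined by luminescence with CellTiter-Glo, and concentration-effect curves were then fitted and categorized.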
DT40 TDP1 no CPT: qHTS for Inhibitors of human tyrosyl-DNA phosphodiesterase 1 (TDP1): qHTS in cells in absence of CPT. actives 15% (n = 420,000). Potency, µM (series often up to 46.2 µM), for inactives: at the top dose activity change, negative = growth inhibition, actives largely listed as inhibitors. DT40 Tdp1-/- hTDP1 cells, no CPT, ATP luminescence, 48 h; note: nearly all actives have a fitted effect of over 55% in size
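A cellular qHTS used chicken DT40 cells lacking endogenous Tdp1 but carrying stably transfected human TDP1. Compounds were applied without camptothecin, and cell growth kinetics were judged by ATP-dependent luminescence after ≥48 hr.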
KB-V1 cytotox: kills drug-selected multidrug resistant KB-V1 cells | KB-V1 MDR cells viability, CellTiter-Glo, 72 h | Potency, µM (top dose mostly 46.1 µM), usual class: cytotoxic | actives 3.4% (n = 400,000) | AID 1347076; note: nearly all actives have a fitted effect of over 60% in size
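Cytotoxicity via CellTiter-Glo luminescence after 72 h compound exposure at 37 degrees C. Cells: drug-selected KB-V1 line, DMEM phenol-red free plus 10% FBS. Compounds tested at multiple concentrations; normalized data fitted to concentration-effect curves.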
HT1080 IDH1KD tx: HT-1080 IDH1 knockdown cell toxicity (counter line); AID 686971; Potency, µM (doses to about 46.1 µM), without a hit: at the highest dose activity, negative = toxicity, actives largely listed as cytotoxic; actives 2% (n = 360,000); HT-1080 IDH1 knockdown viability, ATP luminescence, 48 h;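 note: 0% = DMSO wells and -100% = cell-free medium wells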
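Cytotoxicity counter-line: IDH1KD HT-1080, 48 h, CellTiter-Glo. Curves classed by r2, magnitude and activity.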
DT40 TDP1 CPT: growth inhibition of DT40 Tdp1-/-;hTDP1 cells with camptothecin (screen for TDP1 inhibitors); chicken DT40 Tdp1-/-;hTDP1 cells + 20 nM CPT, ATP luminescence, 48 h; Potency, µM (highest dose often 46.2 µM), for the others: at the top dose activity change, negative = growth inhibition, actives largely listed as inhibitors; actives 12% (n = 420,000); note: nearly all actives have a fitted effect of over 55% in size
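Chicken DT40 Tdp1-/- cells stably complemented with human TDP1 were seeded at 400 cells/well in medium containing 20 nM camptothecin, exposed to pin-transferred compounds, and grown at 37 °C for at least 48 hr. Viability was read as ATP luminescence.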
The depositor's hits bear a star; [ ] = dose if it differs, or a comment. Calls come from the whole dose curve; as a rule, active = well fitted curve in the direction sought with a large enough effect; inconclusive = small, poorly fitted or top-dose-only effect, or another doubt; inactive = no such curve, though single readings can be large; an effect the other way counts as inactive or inconclusive. Unless noted, % is set by controls: 0 for no effect and ±100 for the full control effect; potency is the fitted concentration of half-maximal effect.

`CCOC(=O)c1c(-c2ccc(C)o2)csc1NC(=O)CSc1nncs1` gave KB-3-1 tox inactive, HT1080-NT tox inconclusive, DT40 TDP1 no CPT 16µM*, KB-V1 cytotox 15µM*, HT1080 IDH1KD tx inconclusive and DT40 TDP1 CPT 23µM*.
For O=C(CCN1C(=O)c2ccccc2C1=O)C1=NN[C@@H]2C(=O)N(c3ccc4c(c3)OCCO4)C(=O)[C@H]12 the results were KB-3-1 tox inactive, HT1080-NT tox 20%, DT40 TDP1 no CPT -4%, KB-V1 cytotox inactive, HT1080 IDH1KD tx 24% and DT40 TDP1 CPT 0%.
For CCOC(=O)Cc1ccc(NC(=O)N2CCC(CN3CCC(C)CC3)CC2)cc1 the results were KB-3-1 tox inactive, DT40 TDP1 no CPT -1%, KB-V1 cytotox inactive and DT40 TDP1 CPT 3%.
For COc1ccccc1CN(C)C(=O)c1cccc(S(=O)(=O)N2CCc3ccccc3C2)c1 the results were KB-3-1 tox inactive, HT1080-NT tox 4%, DT40 TDP1 no CPT 16µM*, KB-V1 cytotox inactive, HT1080 IDH1KD tx 3% and DT40 TDP1 CPT inconclusive.
Cc1ccc(NC(=O)CCNC(=O)c2ccc(Br)cc2)cc1S(=O)(=O)N1CCCCCC1 was read as KB-3-1 tox inconclusive, HT1080-NT tox -8%, DT40 TDP1 no CPT 16µM*, KB-V1 cytotox 21µM*, HT1080 IDH1KD tx -7% and DT40 TDP1 CPT inconclusive.
COc1ccc(C)cc1NC(=O)c1nnn(CC(=O)Nc2c(C)cccc2C)c1N was read as DT40 TDP1 no CPT -10% and DT40 TDP1 CPT 0%.
`Cc1cc(NC(=O)c2cc(-c3ccc(Br)cc3)on2)nn1Cc1ccc(Cl)cc1` gave KB-3-1 tox inactive, DT40 TDP1 no CPT -8%, KB-V1 cytotox inactive and DT40 TDP1 CPT -23%.
Screening Cc1cc(CNC(=O)COc2ccc(F)cc2)c2ccccc2n1 returned KB-3-1 tox inactive, HT1080-NT tox -6%, DT40 TDP1 no CPT 21µM*, KB-V1 cytotox inactive, HT1080 IDH1KD tx -2% and DT40 TDP1 CPT inconclusive.
`O=C(CN1c2cccc3cccc(c23)S1(=O)=O)Nc1cccc(S(=O)(=O)N2CCOCC2)c1` gave KB-3-1 tox inactive, HT1080-NT tox 9%, DT40 TDP1 no CPT inconclusive, KB-V1 cytotox 18µM*, HT1080 IDH1KD tx 14% and DT40 TDP1 CPT 6%.
C=CC[C@H](CC(=O)NCCO)C(=O)N[C@@H](COC(=O)[C@@H](CC=C)Cc1ccc(F)cc1)Cc1ccccc1 was read as KB-3-1 tox inactive, HT1080-NT tox 0%, DT40 TDP1 no CPT inconclusive, KB-V1 cytotox inactive, HT1080 IDH1KD tx 1% and DT40 TDP1 CPT 21µM*.
For CCOC(=O)c1cc(-c2ccccc2)sc1NC(=O)C(C)Sc1nnc(C)s1 (configuration not stated) the results were KB-3-1 tox inactive, HT1080-NT tox -2%, DT40 TDP1 no CPT -84%, KB-V1 cytotox inconclusive, HT1080 IDH1KD tx -2% and DT40 TDP1 CPT -59%.
Screening CCCCC(CCC(=O)Nc1nccs1)C(=O)O (configuration not stated) returned KB-3-1 tox inactive, HT1080-NT tox 14%, DT40 TDP1 no CPT -1%, KB-V1 cytotox inactive, HT1080 IDH1KD tx 6% and DT40 TDP1 CPT 1%.
Screening COc1ccc(CCNC(=O)CCCn2c(=O)c3ccccc3n(CC(=O)Nc3cccc(C)c3)c2=O)cc1OC returned KB-3-1 tox inactive, DT40 TDP1 no CPT 18µM*, KB-V1 cytotox inactive and DT40 TDP1 CPT inconclusive.
`CC(Sc1nnc(N)s1)C(=O)Nc1ccc2c(c1)OCO2` (configuration not stated) gave KB-3-1 tox inactive, HT1080-NT tox 2%, DT40 TDP1 no CPT -18%, KB-V1 cytotox inconclusive, HT1080 IDH1KD tx -5% and DT40 TDP1 CPT -20%.
CC(=O)c1ccc(N2CCN(C(=O)Nc3cccc(F)c3)CC2)cc1 was read as KB-3-1 tox inactive, HT1080-NT tox -5%, DT40 TDP1 no CPT inconclusive, KB-V1 cytotox inactive, HT1080 IDH1KD tx -3% and DT40 TDP1 CPT 21µM*.
Screening O=C1c2ccccc2CCC12OC2c1ccncc1 (configuration not stated) returned KB-3-1 tox inactive, HT1080-NT tox 2%, DT40 TDP1 no CPT 2.9µM*, KB-V1 cytotox inactive, HT1080 IDH1KD tx -15% and DT40 TDP1 CPT -16%.
`COc1c(C)cccc1C(=O)Nc1ccc(Cl)c(-c2nc3cc(C)ccc3o2)c1` gave KB-3-1 tox inactive, DT40 TDP1 no CPT 9.2µM*, KB-V1 cytotox inactive and DT40 TDP1 CPT 15µM*.
For Cc1c(C(=O)N(C)Cc2cscn2)sc2ncnc(NC[C@H]3CCc4ccccc4O3)c12 the results were DT40 TDP1 no CPT inconclusive and DT40 TDP1 CPT -19%[9.04 µM].
O=C(c1ccc2c(c1)N(Cc1ccccc1F)C(=O)c1ccccc1S2)N1CCOCC1 was read as KB-3-1 tox inactive, HT1080-NT tox -5%, DT40 TDP1 no CPT -8%, KB-V1 cytotox inconclusive, HT1080 IDH1KD tx 8% and DT40 TDP1 CPT -1%.
`COC(=O)N/N=C/c1cn(Cc2ccccc2F)c2ccccc12` gave KB-3-1 tox inactive, HT1080-NT tox -17%, DT40 TDP1 no CPT inconclusive, KB-V1 cytotox inactive, HT1080 IDH1KD tx -27% and DT40 TDP1 CPT -3%.
For N/C(=N\OC(=O)c1cccc(Cn2cc(C(F)(F)F)ccc2=O)c1)c1ccccc1 the results were KB-3-1 tox inactive, HT1080-NT tox -3%, DT40 TDP1 no CPT -21%, KB-V1 cytotox inconclusive, HT1080 IDH1KD tx -7% and DT40 TDP1 CPT -4%.
CNC(=O)c1ccc2c(c1)N=C(C)c1cc(C)ccc1S2 was read as KB-3-1 tox 18µM*, DT40 TDP1 no CPT 4.6µM*, KB-V1 cytotox inconclusive and DT40 TDP1 CPT 3.7µM*.
Screening COc1ccc(OC)c(NC(=O)c2ccc(-c3nc(COc4ccccc4)c(C)o3)cc2)c1 returned KB-3-1 tox inactive, DT40 TDP1 no CPT 13µM*, KB-V1 cytotox inactive and DT40 TDP1 CPT inconclusive.
`COC(=O)c1sc(-c2cccs2)cc1NC(=O)/C=C/C(=O)O` gave KB-3-1 tox inconclusive, HT1080-NT tox inconclusive, DT40 TDP1 no CPT 15µM*, KB-V1 cytotox inactive, HT1080 IDH1KD tx inconclusive and DT40 TDP1 CPT inconclusive.
